According to PubChem BioAssay (NCI):
About 79,000 compounds went through this panel and 15% of them were active in at least one assay; those are over-represented in the sample as a whole. Cut-off read from the data, not from the text of the source: active = growth inhibition above about 70%; inactive = the rest. Where a SMILES comes first, the peptide text is derived from it.

Assays:
[1] = NCI Yeast Anticancer Drug Screen. Data for the rad50 strain (AID 155);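 note: 0% = growth of vehicle-only cultures of the same strain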; conditions: S. cerevisiae rad50 strain growth inhibition; at 50.0 µM; stronger effect = higher value
Procedure, shortened: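 Genetically altered yeast (DNA repair pathway); compound treatment; growth inhibition vs vehicle ctrl.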

[2] = NCI Yeast Anticancer Drug Screen. Data for the mec2-1 strain (AID 157); conditions: S. cerevisiae mec2-1 strain, at 50.0 µM, stronger effect = higher value
Procedure, shortened: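 Vehicle-treated cultures served as reference for growth inhibition of compound-exposed mec2-1 yeast.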

[3] = NCI Yeast Anticancer Drug Screen. Data for the sgs1 mgt1 strain (AID 161);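 note: 0% = growth of cultures given vehicle only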; conditions: S. cerevisiae sgs1 mgt1 strain, at 50.0 µM, stronger effect = higher value
Procedure, shortened: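 Test agents were incubated with a DNA-repair-mutant yeast strain. Growth was then read and compared against vehicle-treated controls.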

[4] = NCI Yeast Anticancer Drug Screen. Data for the cln2 rad14 strain (AID 165);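 note: 0% = growth equal to vehicle treated cultures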; conditions: S. cerevisiae cln2 rad14 strain, at 50.0 µM, stronger effect = higher value
Procedure, shortened: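 Each compound was tested on cln2 rad14 yeast. Inhibition of growth was calculated against vehicle-exposed controls.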

[5] = NCI Yeast Anticancer Drug Screen. Data for the bub3 strain (AID 167); conditions: S. cerevisiae bub3 mutant strain, at 50.0 µM, stronger effect = higher value
Procedure, shortened: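 Yeast carrying a defined mutation is treated with each compound, and growth is compared with that of vehicle-exposed cells to give inhibition.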

[6] = NCI Yeast Anticancer Drug Screen. Data for the mlh1 rad18 strain (AID 175); conditions: S. cerevisiae mlh1 rad18 strain growth inhibition; at 50.0 µM; stronger effect = higher value
Procedure, shortened: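 Vehicle-treated cultures served as the reference for growth inhibition in a yeast strain carrying DNA damage repair alterations exposed to each compound.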

Measured: growth inhibition

Cc1cc([N+](=O)[O-])ccc1NC(=O)c1c(Cl)c(Cl)c(C(=O)Nc2ccc([N+](=O)[O-])cc2C)c(Cl)c1Cl
inactive: [1] 38.5% | [2] 28.1% | [3] 34.9% | [4] -34% | [5] 7.9% | [6] 45.1%

NC(=O)CCC1CCCCN1 (stereo not given)
inactive: [1] 27.2% | [2] 18.8% | [3] 6.5% | [4] 5.7% | [5] 1.85% | [6] 2.2%

COC(=O)C1(Cc2ccc3c(c2)CCC3)Cc2cc3c(cc2C1)CCC3
inactive: [1] -16.1% | [2] 15.7% | [3] -40.2% | [4] 15.8% | [5] -0.35% | [6] -21.6%

Cc1cc(Cl)ncc1[N+](=O)[O-]
inactive: [1] -12.2% | [2] 14.3% | [3] 7.55% | [4] -15.9% | [5] -9.65% | [6] 5.75%

CC(=O)NC(C(=O)N1CCCC1C(=O)O)C(C)C (stereo not drawn) (Ac-Val-Pro-OH; configuration not given here)
inactive: [1] 7.9% | [2] -3.15% | [3] -6.65% | [4] 1.7% | [5] -19.1% | [6] 0.6%

Clc1cccc(Cl)c1/C=N/N1CCN(/N=C/c2c(Cl)cccc2Cl)CC1
inactive: [1] 18.9% | [2] 10.1% | [3] 17.9% | [4] 6.45% | [5] -4.1% | [6] 0.7%

CC(C)=CC(=O)OC(C)(C)C
inactive: [1] 11.4% | [2] 1.65% | [3] 3.35% | [4] 6.1% | [5] 7.05% | [6] 23.7%

CN(C)c1ccc(/C=C/C=C/C(=O)c2ccccc2)cc1
inactive: [1] -5.35% | [2] 16.2% | [3] -0.1% | [4] 5.55% | [5] -13.8% | [6] -7.4%

COC(=O)c1cc(C(=O)OC)c(C/C(=N/Nc2ccc([N+](=O)[O-])cc2[N+](=O)[O-])C(=O)Nc2cccc(C(F)(F)F)c2)nc1C/C(=N/Nc1ccc([N+](=O)[O-])cc1[N+](=O)[O-])C(=O)Nc1cccc(C(F)(F)F)c1
inactive: [1] 57% | [2] -5.95% | [3] 1.15% | [4] 25.4% | [5] 37.9% | [6] 59.8%

Cc1ccc(NC(=O)C(=O)C(C2C(C)CC(=O)C2CC(=O)O)[N+](=O)[O-])cc1 (stereo not given)
inactive: [1] 23.6% | [2] 11.7% | [3] 12.2% | [4] 17.7% | [5] 13.7% | [6] 30.6%

CC1(O)C2C3C(I)C4C5C3C1C5C42 (stereo not given)
inactive: [1] 22.6% | [2] 9.05% | [3] 10.1% | [4] 6.7% | [5] 10.3% | [6] 17.4%

CCCC(CCO)(CCO)c1ccccc1
inactive: [1] 16.6% | [2] -30.4% | [3] -9.65% | [4] 10.9% | [5] 8.1% | [6] -5.7%

O=C1C(=Cc2cccc(O)c2)N=C(c2ccccc2)N1n1c(-c2ccccc2)nc2ccccc2c1=O
inactive: [1] -14.3% | [2] 5.15% | [3] 25.8% | [4] 14.7% | [5] -1.75% | [6] 11.9%

CN(C)S(=O)(=O)c1ccc(CCc2ccc(S(=O)(=O)N(C)C)cc2)cc1
inactive: [1] 13.6% | [2] 2.65% | [3] -12.7% | [4] 5.9% | [5] 6.35% | [6] 6.2%

Cc1ccc(NC(=O)CCC(=O)C2Cc3ccccc3C2=O)cc1C (stereo not given)
inactive: [1] -16% | [2] -7.55% | [3] -5.05% | [4] 21.3% | [5] 1.65% | [6] 3.85%

COc1ccccc1-c1ccc([N+](=O)[O-])cc1[N+](=O)[O-]
inactive: [1] 18.9% | [2] -5.7% | [3] -1.9% | [4] 8.65% | [5] 22.2% | [6] 14.8%

O=C(O)CN1C(=O)c2ccccc2C1=O
inactive: [1] -8.75% | [2] -15.7% | [3] -5.5% | [4] -25.7% | [5] -27.6% | [6] -20.3%

Nc1[nH]c(=O)nc2nc(I)[nH]c12
inactive: [1] 5.05% | [2] 2.75% | [3] 22.7% | [4] -17.2% | [5] 22.9% | [6] 3.35%

O=C(CCN1C(=O)NC(c2ccccc2)(c2ccccc2)C1=O)NCCN1CCOCC1
inactive: [1] -0.6% | [2] 13.5% | [3] 5.7% | [4] 0.95% | [5] -2% | [6] 24.7%

Cc1c(C(=O)O)n2cnnc2c2ccccc12
inactive: [1] 22.8% | [2] 4% | [3] -38.1% | [4] 11.9% | [5] -15.8% | [6] 1.5%
